An excerpt weighted towards active compounds, which were near 9.8% of everything screened.
JMJD2E inh: blocks human JMJD2E demethylase activity. B2RXH2. JMJD2E catalytic domain, FDH-coupled NADH fluorescence (FDH is formaldehyde dehydrogenase). Potency, µM (top dose mostly 57.1 µM), for inactives: top-dose activity change, negative = inhibition, hits mostly inhibitors. hit rate 1.6% among 230,000; active means well fitted inhibition curve with a large enough effect, not every such curve was filed as active; inconclusive means small, poorly fitted or top-dose-only effect, or another doubt; inactive means no such curve, though single readings can be large or run the other way;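 further: potency means the concentration at half of the fitted maximal effect; 0% = wells with enzyme and -100% = buffer wells without enzyme; nearly all actives have a fitted effect of over 50% in size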
HTT aggregate: mutant huntingtin aggregation inhibition. PC12 HttQ103-GFP aggregates, Acumen cytometry, 40 h. Potency, µM (top dose mostly 46.1 µM), for inactives: at the highest dose activity change, negative = inhibition, actives largely listed as inhibitors. hit rate 1.1% among 220,000. AID 1688; further: potency means the concentration at half of the fitted maximal effect; on the % scale 0 is the no-effect control and ±100 the full control effect; nearly all actives have a fitted effect of over 60% in size
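Read-out: GFP aggregate count by laser scanning cytometer (488 nm excitation, 500-530 nm emission, 1–25 µm objects >6 SD above background). Cells: PC12, inducible HTTex1-Q103-GFP, 100 nM tebufenozide; compounds titrated.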
HPGD inh: HPGD (human) dehydrogenase inhibition. P15428. purified HPGD, NADH fluorescence kinetic, PGE2 substrate. Potency, µM, inactives show top-dose activity change, negative = inhibition, most hits filed as inhibitors. hit rate 4.3% among 150,000; active means well fitted inhibition curve with a large enough effect, not every such curve was filed as active; inconclusive means small, poorly fitted or top-dose-only effect, or another doubt; inactive means no such curve, though single readings can be large or run the other way; further: potency means the concentration at half of the fitted maximal effect; on the % scale 0 is the no-effect control and ±100 the full control effect
Target sequence (P15428 whole entry, looked up): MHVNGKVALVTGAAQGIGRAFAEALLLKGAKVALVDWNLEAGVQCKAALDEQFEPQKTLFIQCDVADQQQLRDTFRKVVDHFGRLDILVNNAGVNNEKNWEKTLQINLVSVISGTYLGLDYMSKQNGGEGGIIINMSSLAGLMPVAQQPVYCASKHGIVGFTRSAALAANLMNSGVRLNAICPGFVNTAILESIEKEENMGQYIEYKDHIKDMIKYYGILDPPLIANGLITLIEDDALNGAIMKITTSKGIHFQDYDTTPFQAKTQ
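NADH formation kinetics: reaction with 30 uM PGE2 and 1 mM NAD+ (final), 20 nM enzyme, Tris-HCl pH 8 with Tween 20, after 15 min compound preincubation at room temperature. Fluorescence change, last versus first of five reads.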
CBFb-RUNX1 inh: blocks binding between human CBF-beta and RUNX1 | AlphaScreen CBFb-His/RUNX1-biotin binding, biochemical | Potency, µM (titrated, usually from 59.8 µM), for inactives: at the top dose activity, negative = inhibition, actives largely listed as inhibitors | 230,000 tested, under 10 active | AID 1477; further: % of control where 0% means no effect
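Read-out: AlphaScreen. Format: His-CBF-beta with biotinylated RUNX1 (30 nM each) preincubated 20 min, compound 15 min, Ni-chelate plus streptavidin beads 90 min; room temperature throughout.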
ALDH1A1 block: blocks purified human ALDH1A1 activity. hit rate 7.3% among 220,000. Potency, µM (titrated, usually from 75.3 µM), for inactives: top-dose activity, negative = inhibition, actives largely listed as inhibitors. AID 1030. Purified ALDH1A1, NADH fluorescence, propionaldehyde substrate. P00352; active means well fitted inhibition curve with a large enough effect, not every such curve was filed as active; inconclusive means small, poorly fitted or top-dose-only effect, or another doubt; inactive means no such curve, though single readings can be large or run the other way;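 further: potency means the concentration at half of the fitted maximal effect; plate controls were no enzyme wells and a reference inhibitor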
HTT cytoprotect: Huntington cell model cytoprotection by ATP luminescence; PC12 HTT-Q103 induced, cytoprotection, ATP luminescence, 40 h; hit rate 0.14% among 230,000; AID 1471; Potency, µM (titrated, usually from 56.4 µM), without a hit: cytoprotection (ATP increase), most hits filed as activators; further: potency means the concentration at half of the fitted maximal effect; % of control where 0% means no effect; nearly all actives have a fitted effect of over 45% in size
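Readout: ATPlite luminescence (ATP level). Model: stable PC12, inducible Htt exon1 Q103-GFP. Inducer: tebufenozide, 100 nM final. Compounds: dose series. No G418 in medium.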
* = called active by the depositor; [ ] = remark or other dose. Unless noted, the call rests on the fitted dose curve; in most records, active means well fitted curve in the direction sought with a large enough effect; inconclusive means small, poorly fitted or top-dose-only effect, or another doubt; inactive means no such curve, though single readings can be large; an effect the other way counts as inactive or inconclusive.

How did COc1ccc(C(=O)N2CCC3(CCCN(c4cccc(-c5ccccc5)c4)C3)CC2)cc1 do in these assays?
HPGD inh: -23.2%; ALDH1A1 block: 22.4µM*; HTT cytoprotect: -71.4%

What do the screens show for `O=C(c1ccco1)N1CCN(C(c2ccccc2Cl)c2nnnn2Cc2ccco2)CC1` (configuration not stated)?
JMJD2E inh: -6.4%; HTT aggregate: 6.9%; HPGD inh: -5.9%; CBFb-RUNX1 inh: 1.7%; ALDH1A1 block: 11.2µM*; HTT cytoprotect: inconclusive

How did COC(=O)C(N)Cc1ccc(O)cc1 (configuration not stated) do in these assays?
JMJD2E inh: 1.4%; HTT aggregate: 18.3%; HPGD inh: 6.8%; CBFb-RUNX1 inh: 3.3%; ALDH1A1 block: 9.4%; HTT cytoprotect: 10.1%

Results for Cc1nn(Cc2ccccc2)c(C)c1/C=N/NC(=O)CNc1cccc(C(F)(F)F)c1 ?
JMJD2E inh: -12.9%; HTT aggregate: 18.5%; HPGD inh: -9.9%; CBFb-RUNX1 inh: -1.3%; ALDH1A1 block: -9.0%; HTT cytoprotect: inconclusive

How did Cc1cc(C)c(S(=O)(=O)N2CCN(C(=O)N(C)C)CC2)c(C)c1 do in these assays?
JMJD2E inh: -0.4%; HTT aggregate: 0.4%[9.22 µM]; CBFb-RUNX1 inh: -1.1%; ALDH1A1 block: 4.47µM*; HTT cytoprotect: 5.4%[10 µM]

What do the screens show for `COc1ccc(Nc2nc(C(=O)N(CCO)Cc3ccccc3)cs2)cc1`?
JMJD2E inh: 4.8%; HTT aggregate: 4.1%[9.22 µM]; CBFb-RUNX1 inh: -12.8%; ALDH1A1 block: -6.5%; HTT cytoprotect: 18.4%[10 µM]

How did CC(=O)N/C(=C\c1ccccc1)C(=O)OCC(=O)N1CCCCCC1 do in these assays?
JMJD2E inh: 0.6%; HTT aggregate: 8.9%; CBFb-RUNX1 inh: -1.8%; ALDH1A1 block: 11.2µM*; HTT cytoprotect: 33.6%[10 µM]

What do the screens show for `COC(=O)C1=C(C)N(Cc2ccccc2)C2=C3C(=O)N(C)C(=O)C3[C@@](O)(C(=O)OC)C(=O)N2C1c1ccccc1` (some centres not stated)?
CBFb-RUNX1 inh: 5.0%[13.1 µM]; ALDH1A1 block: 11.0%[13.5 µM]; HTT cytoprotect: inconclusive

What do the screens show for `CC(CN1CCN(C)CC1)OC(=O)c1cccc(Cl)c1` (configuration not stated)?
JMJD2E inh: -0.4%; HTT aggregate: 9.4%[9.22 µM]; CBFb-RUNX1 inh: 6.3%; HTT cytoprotect: 6.7%[10 µM]

How did COc1ccc(-c2[nH]ncc2CN(Cc2nccn2C)C(C)C)c(F)c1 do in these assays?
JMJD2E inh: 4.8%; HTT aggregate: -2.2%[9.22 µM]; CBFb-RUNX1 inh: -0.9%; ALDH1A1 block: 22.4µM*; HTT cytoprotect: -12.1%[10 µM]

Results for CCOC(=O)c1c(C)oc2ccc(O)c(CN3CCCCC3)c12 ?
JMJD2E inh: -4.9%; HTT aggregate: -16.9%; HPGD inh: -12.6%; CBFb-RUNX1 inh: 4.3%; ALDH1A1 block: -4.3%; HTT cytoprotect: 0.2%

How did O=C(COc1ccccc1[N+](=O)[O-])c1ccccc1 do in these assays?
JMJD2E inh: 2.2%; HTT aggregate: 4.9%[9.22 µM]; CBFb-RUNX1 inh: -0.4%; ALDH1A1 block: 2µM*; HTT cytoprotect: -9.6%

Results for CCOC(=O)c1c(NC(=O)Nc2ccc(F)cc2)sc2c1CCN(C)C2 ?
JMJD2E inh: inconclusive; HTT aggregate: -6.9%[9.22 µM]; CBFb-RUNX1 inh: 7.0%; ALDH1A1 block: -6.5%; HTT cytoprotect: 6.3%[10 µM]

What do the screens show for `COCCN(C(=O)Cc1cccs1)C(C(=O)NCc1ccc(OC)cc1)c1ccc(OC)cc1` (configuration not stated)?
JMJD2E inh: -7.7%; HTT aggregate: 19.5%; HPGD inh: -14.6%; CBFb-RUNX1 inh: 2.0%; ALDH1A1 block: 2.24µM*; HTT cytoprotect: 19.1%[10 µM]

How did CCn1c(C)nc2cc(C(=O)NNC(=S)Nc3ccc(Cl)cc3Cl)ccc21 do in these assays?
JMJD2E inh: -4.9%; HTT aggregate: 5.0%; HPGD inh: inconclusive; CBFb-RUNX1 inh: -3.8%; ALDH1A1 block: 3.55µM*; HTT cytoprotect: 8.5%[10 µM]

What do the screens show for `CC1=NOC(=O)/C1=C/c1ccc2c(c1)OCO2`?
JMJD2E inh: inconclusive; HTT aggregate: 4.0%; CBFb-RUNX1 inh: 1.4%; ALDH1A1 block: inconclusive; HTT cytoprotect: 1.5%[10 µM]
